# PLK1 PBD inh: inhibitors of human PLK1 polo-box domain binding. P53350. Plk1 PBD binding of FITC phosphopeptide, fluorescence polarization. Potency, µM, for the others: max response, negative = inhibition, actives largely listed as inhibitors. actives 2.8% (n = 360,000). AID 720504; also: series mostly up to about 57 µM; % is scaled to controls: 0 for no effect and ±100 for the full control effect; nearly all actives have a fitted effect of over 65% in size
# VDR inh: vitamin D3 receptor (human) inhibition; VDR-SRC2-3 peptide fluorescence polarization, 2 h; Potency, µM, without a hit: max response, negative = inhibition, actives largely listed as inhibitors; actives 0.93% (n = 400,000); also: % is scaled to controls: 0 for no effect and ±100 for the full control effect
#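 The screen uses fluorescence polarization to detect compounds that interfere with recruitment of the SRC2-3 coactivator peptide to VDR; plates are read after 2 h at room temperature.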
# L3MBTL1 block: L3MBTL1 (human) inhibition. Potency, µM (top dose mostly 57.1 µM), inactives show at the top dose activity, negative = inhibition, most hits filed as inhibitors. Q9Y468. actives 0.66% (n = 230,000). AlphaScreen L3MBTL1–H3K9me1 peptide binding. AID 485360; also: % is scaled to controls: 0 for no effect and ±100 for the full control effect; nearly all actives have a fitted effect of over 60% in size
#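 AlphaScreen assay: L3MBTL1 (50 nM final) was preincubated 30 min at room temperature with biotinylated H3(1-15)K9me1 peptide (75 nM final), then 30 min with library compounds; streptavidin donor and nickel chelate acceptor beads (10 ug/mL final) added, 30 min dark.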
# BAZ2B inh: inhibitors of human BAZ2B bromodomain; Potency, µM (doses to about 114 µM), inactives show top-dose activity change, negative = inhibition, hits mostly inhibitors; actives 4.4% (n = 360,000); AlphaScreen BAZ2B-H3K14Ac peptide displacement; also: % is scaled to controls: 0 for no effect and ±100 for the full control effect; nearly all actives have a fitted effect of over 60% in size
#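 AlphaScreen displacement: compounds (up to 110uM) incubated 30 min at room temperature with a preformed 50 nM BAZ2B/50 nM biotinylated H3K14Ac peptide complex in PBS pH 7.4 with Tween-20. Donor and acceptor beads at 10 ug/mL final added, 20 min light-protected before reading.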
# HP1b chromo inh: HP1-beta chromodomain-methylated histone interaction inhibition | AlphaScreen HP1-beta / biotin-H3K9me3 peptide binding | Potency, µM (series often up to 114 µM), for the others: top-dose activity change, negative = inhibition, hits mostly inhibitors | actives 0.56% (n = 390,000); also: nearly all actives have a fitted effect of over 70% in size
#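 AlphaScreen: HP1-beta (50 nM) preformed 30 min with biotin-H3(1-18)K9me3 peptide (50 nM) in PBS pH 7.4, 0.01% Tween-20. Compound added for 30 min at RT, then streptavidin donor/nickel chelate acceptor beads (10 ug/mL) for 30 min.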
# JMJD2A Tudor: inhibitors of human JMJD2A Tudor domain. O75164. AlphaScreen JMJD2A-Tudor / H3K4me3 peptide binding. Potency, µM (series often up to 114 µM), without a hit: at the top dose activity change, negative = inhibition, usual class: inhibitors. actives 4.4% (n = 390,000). AID 504339; also: % is scaled to controls: 0 for no effect and ±100 for the full control effect; nearly all actives have a fitted effect of over 50% in size
# VDR inh confirm: inhibits human vitamin D receptor, primary hit validation; shares compounds with VDR inh; VDR-coactivator inhibition assay, qHTS confirmation; Potency, µM, actives largely listed as inhibitors; actives 89% (n = 840); AID 602199
# VDR FP: blocks human VDR-coactivator binding in fluorescein assay | Potency, µM (top dose mostly 57.1 µM), without a hit: top-dose activity change, negative = inhibition, actives largely listed as inhibitors | actives 48% (n = 840) | shares compounds with VDR inh | VDR-coactivator binding, fluorescein fluorescence polarization
# VDR bla reporter: inhibits human VDR in beta-lactamase reporter cells; actives 23% (n = 840); VDR beta-lactamase reporter cells, FRET ratio; cells co-treated with VDR agonist LG190178; shares compounds with VDR inh; Potency, µM (highest dose often 46.1 µM), inactives show at the highest dose activity change, negative = inhibition, most hits filed as inhibitors; AID 602202; also: % is scaled to controls: 0 for no effect and ±100 for the full control effect
# VDR cytotox: cytotoxic in counter-screen for VDR inhibitors; shares compounds with VDR inh; cytotoxicity counter-screen, cell viability, qHTS; Potency, µM (top dose mostly 48.3 µM), for inactives: top-dose activity change, negative = cytotoxicity, hits mostly cytotoxic; actives 18% (n = 840);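 also: plate controls were DMSO for no effect and high-concentration cycloheximide for full effect; nearly all actives have a fitted effect of over 75% in size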
# TbPYK confirm: Trypanosoma brucei pyruvate kinase inhibition, cherry-pick confirmation; shares compounds with PLK1 PBD inh; recombinant TbPYK, Kinase-Glo ATP luminescence; Potency, µM (highest dose often 76.9 µM), for the others: at the top dose activity change, negative = inhibition, usual class: inhibitors; actives 67% (n = 890); also: % is scaled to controls: 0 for no effect and ±100 for the full control effect; nearly all actives have a fitted effect of over 70% in size
# TbPYK orthogonal: inhibits T. brucei pyruvate kinase in orthogonal ADP-Glo assay; shares compounds with PLK1 PBD inh; recombinant TbPYK, ADP-Glo luminescence, 60 min; Potency, µM (highest dose often 76.9 µM), inactives show at the highest dose activity change, negative = inhibition, usual class: inhibitors; actives 62% (n = 890); AID 720584; also: % is scaled to controls: 0 for no effect and ±100 for the full control effect; nearly all actives have a fitted effect of over 75% in size
# Active calls of the source: *; ? = inconclusive; · = no result given; [ ] = remark or other dose. Most compounds without a hit are left out; they make up all but 6.9% or so of the library. Calls follow the shape of the dose curve; as a rule, active = well fitted curve in the direction sought with a large enough effect; inconclusive = small, poorly fitted or top-dose-only effect, or another doubt; inactive = no such curve, though single readings can be large; an effect the other way counts as inactive or inconclusive. Potency is read from the fitted curve at half-maximal effect.
SMILES,PLK1 PBD inh,VDR inh,L3MBTL1 block,BAZ2B inh,HP1b chromo inh,JMJD2A Tudor,VDR inh confirm,VDR FP,VDR bla reporter,VDR cytotox,TbPYK confirm,TbPYK orthogonal
Cc1cccc(Nc2nc(-c3ccccc3)c3cc(C)ccc3n2)c1,·,-20.8%,·,82.5%,149.3%,66.3%,·,·,·,·,·,·
O=C(CSC1=Nc2ccccc2C2=NC(Cc3ccccc3)C(=O)N12)Nc1ccccc1C(F)(F)F (stereo not drawn),·,3.6%,·,-1.4%,28.3%,-1.7%,·,·,·,·,·,·
O=C1N=c2ccccc2=C1c1c(O)n(-c2cccc(F)c2)[nH]c1=O,5.32µM*,70.8µM*,-0.3%,?,?,?,5.97*,?,-1.5%,-2.4%,3.55µM*,7.94µM*
CCC(=O)N1CCc2cc(S(=O)(=O)CCC(=O)Nc3ccc(OC)cc3)ccc21,2.9%,-10.6%,·,-2.9%,36.3%,10.9%,·,·,·,·,·,·
Cc1cccc2cc3c(nc12)SC(=NCC1CCCO1)N(Cc1ccco1)C3 (stereo not drawn),23.8µM*,?,-5.8%,?,?,56.2µM*,14.1*,6.31µM*,20.6µM*,?,?,31.6µM*
COc1ccc(N/C=C(\C#N)S(=O)(=O)c2ccc(Cl)cc2)c(OC)c1,-6.8%,4.8%,·,-25.9%,24.2%,-30.4%,·,·,·,·,·,·
C=CCOc1cccc(C(=O)/C=C2/C(=O)Nc3ccccc32)c1,?,?,·,?,-5.4%,?,8.44*,8.91µM*,?,?,·,·
COC(=O)c1sccc1NC(=O)Nc1ccc(F)cc1,4.1%,39.6%,·,2.1%,34.2%,8.2%,·,·,·,·,?,-4.2%
O=S1(=O)C=C(Sc2nnc(-c3ccccc3)o2)c2ccccc21,1.89µM*,?,-0.2%,13.1%,7.4%,-12.2%,2.24*,1.58µM*,?,11.9µM*,20µM*,22.4µM*
C=CCCCCCCCCCCCC(O)CC(O)COC(C)=O (stereo not drawn) (tested in a mixture with another compound),·,1.1%,·,·,·,·,·,·,·,·,·,·
O=C(COC(=O)CCN1C(=O)C2CC=CCC2C1=O)Nc1ccc([N+](=O)[O-])cc1 (stereo not drawn),0.1%,-5.8%,1.9%,·,42.7%,-7.8%,·,·,·,·,·,·
Cc1c(O)ccc2c(CN3CCN(Cc4ccccc4)CC3)cc(=O)oc12,0.1%,15.4%,·,2.4%,25.1%,-22.1%,·,·,·,·,·,·
Cc1noc(C)c1C(=O)N1CCC2(CCCN(C(=O)Nc3cccc(F)c3)C2)CC1,·,0.4%,·,·,·,·,·,·,·,·,·,·
Cc1ccc(NC(=O)CCNS(=O)(=O)c2ccc3c(c2)CCCC(=O)N3)cc1,·,9.7%,·,-18.9%[57.1 µM],0.7%,-1.3%,·,·,·,·,·,·
Nc1ccc(N2CCCC2)c(S(=O)(=O)Nc2cccc(C(F)(F)F)c2)c1,4.74µM*,39.8µM*,-14.5%,·,?,44.7µM*,10.6*,?,-4.3%,17.4%,·,·
O=C(NCc1cccc(Cl)c1)c1c2c(nc3ccccc13)C(=O)N(C1CCCCC1)C2,·,7.8%,·,-8.9%,53.5%,-15.0%,·,·,·,·,·,·
O=C(O)/C=C/C(=O)c1ccc2c(c1)NC(=O)CO2,?,22.4µM*,-4.7%,-7.3%,-20.7%,-12.0%,9.47*,?,11.0%,10.3%,15.8µM*,15.8µM*
COc1ccc(Nc2cc(C(=O)NCCCN3CCOCC3)c3ccccc3n2)c(OC)c1,-14.4%,-0.8%,·,-29.0%,26.8%,?,·,·,·,·,·,·
CCC(=O)NC1=C(Cl)C(=O)C(NC(=O)CC)=C(Cl)C1=O,1.68µM*,14.1µM*,-21.8%,44.7µM*,3.98µM*,3.98µM*,6.7*,5.01µM*,14.6µM*,13µM*,0.251µM*,0.398µM*
CC1(C)CC(=O)C(C(C2=C(O)CC(C)(C)CC2=O)c2ccc(Br)s2)C(=O)C1 (stereo not drawn),1.89µM*,10µM*,2.3%,-6.9%,15.2%,-14.2%,4.23*,2.82µM*,-12.1%,?,14.1µM*,28.2µM*
Cc1cccc(/C=C/C(=O)c2cc(Br)ccc(=O)c2O)c1,21.2µM*,15.8µM*,·,44.7µM*,?,?,3.77*,58.2%,?,?,·,·
COCCN(CC(=O)NC1CCCCC1)C(=O)/C=C/C(=O)c1ccc(OC)cc1O,21.2µM*,15.8µM*,6.4%,-1.8%,-35.5%,-21.6%[57.1 µM],9.47*,?,20.6µM*,?,7.08µM*,12.6µM*
CN1CCN(c2ncc3nc(-c4cccs4)c(=O)n(C[C@H]4CCCO4)c3n2)CC1,·,-0.1%,·,·,·,·,·,·,·,·,·,·
CCN1CCN(C(=S)c2ccc(Cl)cc2)CC1,2.12µM*,35.5µM*,·,-1.4%,?,79.4µM*,9.47*,?,0.5%,1.8%,0.251µM*,1.58µM*
Cc1ccc(Oc2c(C(N)=O)cc([N+](=O)[O-])cc2[N+](=O)[O-])cc1,21.2µM*,28.2µM*,-4.4%,-0.8%,27.6%,-22.8%,10.6*,12.6µM*,?,5.62µM*,·,·
COc1ccc(C(=O)/C=C/C(=O)N(CC(=O)NC2CCCCC2)Cc2cccs2)c(O)c1,6.7µM*,44.7µM*,-10.6%,-24.6%,14.3%,-13.4%,15*,?,7.31µM*,14.6µM*,4.47µM*,14.1µM*
CC1(C)CC(=O)C2=C(C1)OC1=C(C(=O)CC(C)(C)C1)C2c1ccc(O)cc1O,3.55µM*,8.91µM*,-7.2%,?,2.0%,-24.8%,6.7*,?,16.4µM*,?,28.2µM*,?
